Measured values published in PubChem BioAssay AID686978 (National Center for Advancing Translational Sciences (NCATS), 2013).
Screen size: about 420,000 compounds; about 64,000 (15%) were called active. Inconclusive results (about 27%) are left out. Calls come from the whole dose curve; as a rule, active = well fitted inhibition curve with a large enough effect; inconclusive = small, poorly fitted or top-dose-only effect; inactive = flat fitted curve, though single readings scatter. A selection follows. Entries that show only a call come without a potency.

experiment: qHTS for Inhibitors of human tyrosyl-DNA phosphodiesterase 1 (TDP1): qHTS in cells in absence of CPT; details: DT40 Tdp1-/- hTDP1 cells, no CPT, ATP luminescence, 48 h; activity change, negative = growth inhibition: at 46.2 µM (top of the series); note: nearly all actives have a fitted effect of over 55% in size
Excerpt: Human tyrosyl-DNA phosphodiesterase 1 (TDP1) is a novel repair gene, and we propose to use it as a new target for anticancer drug development. TDP1 is not an essential protein, but under treatment with topoisomerase I poison (camptothecin: CPT), TDP1 works as a critical factor for cell survival. To directly identify novel TDP1 inhibitors active in a cellular environment, we have knocked-out the Tdp1 gene in chicken DT40 cells (Tdp1-/-) and generated a complemented counterpart cells that contains a stable transfection of the human TDP1 gene (Tdp1-/-;hTDP1 cells). For the primary screen, Tdp1-/-;hTDP1 cells will be exposed to small molecules in the presence or absence of CPT, and their growth kinetics will be evaluated after 48 hours by measuring ATP activity. […] The hit compounds will then be evaluated in the presence or absence of CPT using Tdp1-/- cells. […] In tertiary assays, biochemical gel-based assays will be used to assess whether the hit compounds specifically target TDP1.
To this end, we have screened this cell line against the MLSMR in two primary screens. In one screen we add CPT and in the other we screen in the absence of CPT; this AID represents the screen where CPT was absent.
NIH Chemical Genomics Center [NCGC]
NIH Molecular Libraries Probe Centers Network [MLPCN]
Assay Submitter (PI): Yves Pommier, NCI
DT40-hTDP1 cells without 20 nM Camptothecin (add 20 microL of DMSO in 1 L of cell culture medium) were dispensed at 400 cells/5microL/well in tissue culture treated 1536-well white wall/solid bottom assay plates (Greiner Bio-One North America, NC, U.S.A.) using a Multidrop Combi 8 channel dispenser (Thermo Fisher, Waltham, MA, USA). 23 nL compounds and controls were transferred using the pin tool (Kalypsys, San Diego, CA, USA) to the assay plates. The assay plates were then incubated at 37 masculineC for a minimum 48 hr. Three microL of Cell Titer Glo solution was added to the plates and incubated at RT in dark for 30 min. Luminescence was read using ViewLux (Perkin Elmer) with 1 sec exposure slow speed, high gain and 2x binning.
Potency is the fitted concentration of half-maximal effect.

Row | SMILES | Potency
1 | CC1CCCC(C)N1C(=O)CSc1nnnn1C1CCCC1 (stereo not drawn) | inactive
2 | COc1ccc(Cl)cc1C(=O)NNC(=S)NC(=O)/C=C/c1ccco1 | 23.1 µM (active)
3 | CN(C)S(=O)(=O)c1cccc(C(=O)Nc2cccnc2)c1 | inactive
4 | O=C(COc1ccccc1)OCc1cc(=O)n2nc(-c3cccs3)sc2n1 | inactive
5 | COc1cccc(NC(=O)CN(C)C(=O)c2cc(C3CC3)nn2-c2ccccc2)c1 | inactive
6 | CC(C)C(C(=O)NC1CCCCC1)N(CC1CCCO1)C(=O)CNS(=O)(=O)c1ccc(F)cc1 (stereo not drawn) | inactive
7 | Cc1cc2c(cc1S(=O)(=O)CCC(=O)NCc1ccccc1)OCC(=O)N2 | inactive
8 | CCS(=O)(=O)N1Cc2ccccc2CC1C(=O)Nc1ccc(OC)cc1OC (stereo not drawn) | inactive
9 | O=C(Nc1cccc2c1CCCC2)c1ccc(F)cc1 | inactive
10 | COc1ccc(Cl)cc1S(=O)(=O)Nc1cccc(C(=O)O)c1 | inactive
11 | Cc1noc(C)c1NC(=O)Nc1ccc2c(c1)C(=O)N([C@H](C)CO)C[C@H](C)[C@@H](CN(C)C(=O)Nc1ccccc1)O2 | inactive
12 | O=S(=O)(N/N=C\c1cccn1-c1ccccc1)c1ccc2ccccc2c1 | inactive
13 | CCC(O)CNc1nc(-n2nc(C)cc2C)nc2sc3c(c12)CC(C)(C)OC3 (stereo not drawn) | 10.3 µM (active)
14 | CC1(C(=O)NS(=O)(=O)c2cccc(F)c2)CCN1C(=O)Cc1cc(F)ccc1F (stereo not drawn) | inactive
15 | COc1ccc(NS(=O)(=O)c2cccc(C(=O)NCCc3ccc(S(N)(=O)=O)cc3)c2)cc1 | inactive
16 | CSc1ccccc1C(=O)NCc1ccccc1 | inactive
17 | CCOC(=O)C(C)n1cnc2c(nnn2-c2cccc(OC)c2)c1=O (stereo not drawn) | inactive
18 | O=C(NCc1ccncc1)C1CCN(C(=O)c2cccc(Cl)c2)CC1 | inactive
19 | C=CCOc1ccccc1CNn1c(C)n[nH]c1=S | inactive
20 | Cc1ccc(S(=O)(=O)/N=C(/Nc2ccccn2)c2ccc(Cl)cc2)cc1 | inactive
21 | CC1(NC(=O)CCS(=O)(=O)c2ccc(Cl)cc2)CCS(=O)(=O)C1 (stereo not drawn) | inactive
22 | O=C(c1ccc2c(c1)OCO2)N1CCNc2ccccc2C1 | inactive
23 | O=C1[C@H]2[C@@H](c3ccc(Cl)cc3)N3C(=O)N(c4cccc(F)c4)C(=O)[C@@]3(Cc3ccccc3)[C@H]2C(=O)N1C1CCCCC1 | inactive

Row | SMILES | Potency
24 | Cc1ccc(NC(=O)C/C(N)=N/O)cc1Cl | inactive
25 | O=C(CN1CCN(CC(=O)Nc2ccc3c(c2)OCO3)CC1)Nc1ccc(F)cc1 | inactive
26 | CCCCCCn1cc(C(=O)O)c(=O)c2cc(F)c(N3CCCCC3)cc21 | inactive
27 | N#C/C=C(/c1ccc(F)cc1)N1CCOCC1 | inactive
28 | CC(=O)Nc1cccc(/C(C)=N/NC(=O)c2c(-c3ccccc3Cl)noc2C)c1 | 13 µM (active)
29 | CCOc1ccc(NC(=O)CCNC(=O)c2ccc(Br)cc2)cc1 | inactive
30 | CCOC(=O)c1cc(-c2sc(NC(=O)c3ccccc3)nc2C)n(Cc2ccccc2)n1 | 18.4 µM (active)
31 | CC(C=Cc1ccccc1)=NNS(=O)(=O)c1ccc([N+](=O)[O-])cc1 | inactive
32 | CCCS(=O)(=O)NC(=O)C1(C)CCCN(C(=O)c2cc(C)on2)C1 (stereo not drawn) | inactive
33 | C[C@H]1CN([C@@H](C)CO)C(=O)CCCn2cc(nn2)CO[C@@H]1CN(C)S(=O)(=O)c1ccc(-n2cccn2)cc1 | inactive
34 | COc1cccc(C(=O)NNS(=O)(=O)c2ccc(F)cc2)c1 | inactive
35 | O=C(O)c1cc(S(=O)(=O)NC2CCCc3ccccc32)ccc1O (stereo not drawn) | inactive
36 | CC(=O)Nc1cccc(C(=O)OCC(=O)Nc2nnc(-c3ccccc3)o2)c1 | inactive
37 | CCc1nc2ccc(C(=O)N(C)CCN(C)C)cn2c1N(CC)CCOC | inactive
38 | O=C(NCN1CCN(CCO)CC1)c1cnccn1 | inactive
39 | CC(C)C(=O)Nc1cccc(NC(=O)c2ccc([N+](=O)[O-])cc2Cl)c1 | inactive
40 | COc1ccccc1CNC(=O)c1ccc(-n2c(C)cc3c2CCCC3)cc1 | 14.6 µM (active)
41 | Cc1cnc(CNc2nc(-c3cccnc3)nc3ccccc23)cn1 | inactive
42 | N[C@H](C(=O)O)c1ccc(C(=O)O)c(O)c1 | inactive
43 | Cc1cccc(N2CCN(C(=O)c3ccc4c(c3)CCN4S(=O)(=O)c3ccccc3)CC2)c1C | 6.51 µM (active)
44 | O=S1(=O)CC(N2CCN(Cc3ccccc3F)CC2)CN1Cc1cn(Cc2cccc(C(F)(F)F)c2)nn1 (stereo not drawn) | 16.4 µM (active)
45 | CCCCn1c(N)c(N2CCOCC2)c(=O)n(CC(=O)NCCc2ccccc2)c1=O | inactive
46 | O=C(CC1N=C2c3ccccc3N=C(SCc3cccc(Cl)c3)N2C1=O)NCc1ccc2c(c1)OCO2 (stereo not drawn) | 20.6 µM (active)

Row | SMILES | Potency
47 | COc1cnc(-c2ccccn2)nc1Oc1ccc(C(C)(C)C)cc1 | 4.61 µM (active)
48 | Cc1cc(CO)nn1-c1ccc([N+](=O)[O-])cc1 | inactive
49 | CCOc1ccc(N(CC)S(=O)(=O)N2CCCC(C(=O)NCc3ccc(SC)cc3)C2)cc1 (stereo not drawn) | 20.6 µM (active)
50 | O=C1NC[C@@H](Cc2ccc(O)cc2)N(CCc2cccc(F)c2)C1=O | inactive
51 | COc1ccc(N2CCN(C(=O)c3ccccc3NC(=O)C3=C(C)OCCS3)CC2)cc1 | inactive
52 | C=CCn1c(SCC(=O)/C(C#N)=C(\C)N)nc2sc(C)c(C)c2c1=O | inactive
53 | CCCN1C(=O)C(O)(CC(=O)c2ccc(CC)cc2)c2cc(Br)ccc21 (stereo not drawn) | 6.51 µM (active)
54 | COc1ccc(CN2CN(C3CCCC3)CSC2=S)cc1 | 4.61 µM (active)
55 | C=CCn1cc(-c2cccc(C(F)(F)F)c2)cc(C#N)c1=O | inactive
56 | CCc1nnc(NC(=O)c2cccc(S(=O)(=O)N(C)c3ccc(OC)cc3)c2)s1 | inactive
57 | COc1cc2ccccc2cc1C(=O)Nc1nc(C)c(C(C)=O)s1 | inactive
58 | C=CCn1cnc2scc(-c3ccccc3)c2c1=O | inactive
59 | CC(C)(C)OC(=O)N/N=C/c1cn(-c2ccccc2)nc1-c1cccnc1 | inactive
60 | CCOC(=O)N1CCN(C(=O)C2CC(c3ccc(F)cc3)=NO2)CC1 (stereo not drawn) | inactive
61 | CC1CN(C2CCN(C(=O)COc3ccccc3)CC2)CC(C)O1 (stereo not drawn) | inactive
62 | CC1(C)O[C@H]2CC(=O)OCC23[C@H]2CC[C@@]4(C)[C@H](c5ccoc5)OC(=O)[C@H]5O[C@]54[C@]2(C)C(=O)C[C@@H]13 (stereo partly drawn) | inactive
63 | COc1cc2nc(SCC(=O)Nc3ccccc3F)n3nc(-c4ccccc4)nc3c2cc1OC | inactive
64 | Cc1c(CN2CCC(C)CC2)c(=O)n(-c2ccccc2)n1C | inactive
65 | c1ccc(-c2ccnc3nc(-n4cccc4)nn23)cc1 | inactive
66 | CCN(CC)c1cc(NC2CCCCC2)c2c3c(onc13)-c1ccccc1C2=O | 18.4 µM (active)
67 | Cc1ccc(C(=O)Nc2ccc(NC(=O)c3cccs3)cc2)c(C)c1 | inactive
68 | O=P(O)(CP(=O)(c1ccccc1)c1ccccc1)c1ccccc1 | inactive
